Activity calls are given as the source filed them. Unless noted, the rule behind the calls is not given here.

The nature of assay [1]: compounds binding Alexa647 anti-His antibody – biochemical, small-molecule microarray, 635 nm fluorescence, artefact control for SMM control protein annotation, primary screen (AID 1128).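 Note: score merges feature fluorescence with signal-to-noise for each printed compound spot.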 The settings on record: higher = more signal.
Assay [2] has as its system Human papillomavirus type 1a E7 protein (residues 1-88). Description: HPV1a E7 small-molecule binders, primary screen, biochemical, small-molecule microarray, residues 1-88, 635 nm (AID 1129). Conditions: small-molecule microarray binding, fluorescence 635 nm; higher = more signal.
For assay [3], the target named is Focal adhesion kinase 1 (Homo sapiens) (UniProt Q05397). The assay is described as follows: PTK2 protein binding on printed compound slides – biochemical, small-molecule microarray, 635/667 nm fluorescence, BSA, DTT, primary screen (AID 1130).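 Note: composite of spot emission at 667 nm and signal to noise over triplicate slides.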 Conditions: 635 nm fluorescence, higher = more signal.
Chain of Focal adhesion kinase 1 (Homo sapiens) (Q05397 whole entry, looked up): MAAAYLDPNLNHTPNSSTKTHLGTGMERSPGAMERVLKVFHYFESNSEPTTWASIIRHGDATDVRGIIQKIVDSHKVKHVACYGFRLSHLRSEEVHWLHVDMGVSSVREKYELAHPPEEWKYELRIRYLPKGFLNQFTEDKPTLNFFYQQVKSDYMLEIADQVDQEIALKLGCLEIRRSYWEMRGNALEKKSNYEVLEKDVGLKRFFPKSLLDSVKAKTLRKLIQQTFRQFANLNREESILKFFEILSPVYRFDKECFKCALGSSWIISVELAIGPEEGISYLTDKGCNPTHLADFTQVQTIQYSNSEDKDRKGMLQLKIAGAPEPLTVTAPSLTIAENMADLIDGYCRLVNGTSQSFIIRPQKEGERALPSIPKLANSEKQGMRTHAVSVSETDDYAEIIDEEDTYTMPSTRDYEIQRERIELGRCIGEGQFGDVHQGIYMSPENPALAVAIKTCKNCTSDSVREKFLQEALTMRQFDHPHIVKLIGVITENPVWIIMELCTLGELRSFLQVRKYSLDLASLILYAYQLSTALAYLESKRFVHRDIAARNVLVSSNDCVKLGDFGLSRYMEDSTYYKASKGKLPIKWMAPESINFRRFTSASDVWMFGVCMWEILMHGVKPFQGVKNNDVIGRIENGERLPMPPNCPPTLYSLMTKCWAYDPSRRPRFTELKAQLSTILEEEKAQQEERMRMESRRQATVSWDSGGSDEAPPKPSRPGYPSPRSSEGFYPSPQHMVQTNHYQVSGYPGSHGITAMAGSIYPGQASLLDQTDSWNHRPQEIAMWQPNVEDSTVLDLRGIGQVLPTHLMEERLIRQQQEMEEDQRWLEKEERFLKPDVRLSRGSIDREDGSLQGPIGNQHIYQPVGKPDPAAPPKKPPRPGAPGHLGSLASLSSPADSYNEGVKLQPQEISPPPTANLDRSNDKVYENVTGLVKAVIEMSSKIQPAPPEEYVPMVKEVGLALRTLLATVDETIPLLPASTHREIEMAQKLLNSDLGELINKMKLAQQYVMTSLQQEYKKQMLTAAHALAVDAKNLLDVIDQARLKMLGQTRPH
For assay [4], the system named is Fibrinogen (Alexa647-labelled). Description: Alexa647-fibrinogen binding to printed small molecules – biochemical, small-molecule microarray, 635/667 nm fluorescence, artefact control for SMM control-protein annotation, profiling panel (AID 1131).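 Note: z-score merges 667 nm fluorescence with per-spot signal-to-noise over triplicate slides.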 The settings on record: fibrinogen-A647 binding fluorescence, higher = more signal.
For assay [5], the target named is Follistatin (Homo sapiens) (UniProt P19883). The assay is described as follows: FST protein binding to printed compounds – biochemical, small-molecule microarray, 635/667 nm fluorescence, primary screen (AID 1132). The settings on record: 635 nm fluorescence, higher = more signal.
Chain of Follistatin (Homo sapiens) (P19883 whole entry, looked up): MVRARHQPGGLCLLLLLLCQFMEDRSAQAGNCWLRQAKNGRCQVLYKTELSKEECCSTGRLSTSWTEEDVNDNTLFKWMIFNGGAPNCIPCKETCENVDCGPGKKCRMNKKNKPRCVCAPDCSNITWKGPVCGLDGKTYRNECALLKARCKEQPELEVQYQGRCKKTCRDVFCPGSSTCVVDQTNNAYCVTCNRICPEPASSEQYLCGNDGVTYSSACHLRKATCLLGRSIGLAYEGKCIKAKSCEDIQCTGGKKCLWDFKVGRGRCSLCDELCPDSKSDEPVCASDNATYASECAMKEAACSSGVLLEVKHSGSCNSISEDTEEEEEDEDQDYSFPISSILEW
The target of assay [6] is Fibroblast growth factor 2 (Homo sapiens) (UniProt P09038). The assay is described as follows: basic fibroblast growth factor binding to printed compounds – biochemical, small-molecule microarray, 635/667 nm fluorescence, primary screen (AID 1133). Conditions: FGF2, fluorescence 635/667, higher = more signal.
Chain of Fibroblast growth factor 2 (Homo sapiens) (P09038 whole entry, looked up): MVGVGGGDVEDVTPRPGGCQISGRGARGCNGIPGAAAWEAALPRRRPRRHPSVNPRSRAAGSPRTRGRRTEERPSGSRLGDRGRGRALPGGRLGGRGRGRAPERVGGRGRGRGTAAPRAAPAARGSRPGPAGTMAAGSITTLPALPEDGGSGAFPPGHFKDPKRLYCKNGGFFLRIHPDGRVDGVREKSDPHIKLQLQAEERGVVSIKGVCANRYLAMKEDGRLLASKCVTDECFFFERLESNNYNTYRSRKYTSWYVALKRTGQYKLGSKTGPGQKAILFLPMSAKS
Assay [7] is described as follows: JC-1 mitochondrial potential readout, lung cancer cells – cell-based, A549, JC-1 fluorescence, basal, 24 h, 100 nL, profiling panel (AID 1138).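 Note: A549 lung adenocarcinoma cells under basal conditions with no added stimulus; test concentration not given here.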 Conditions: higher = more signal.
The subject of assay [8] is Lefty1. The assay is described as follows: Lefty1 protein binding to printed compounds – biochemical, small-molecule microarray, 635/667 nm fluorescence, primary screen (AID 1139). Conditions: fluorescence 635/667, higher = more signal.
Assay [9] relates to wheat germ agglutinin (Triticum aestivum), Alexa647-labelled. Description: Alexa647-WGA lectin binding to printed small molecules – biochemical, small-molecule microarray, 635/667 nm fluorescence, artefact control for SMM control-protein annotation, profiling panel (AID 1140).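 Note: score merges 667 nm feature emission with signal to noise over triplicate slides.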 Conditions: WGA-A647 binding, 635 nm fluorescence, higher = more signal.
Assay [10] deals with Luciferin 4-monooxygenase (Photinus pyralis) (UniProt P08659). The assay is described as follows: inhibition of purified Photinus pyralis luciferase – biochemical, luminescence, purified enzyme, 2006 set, primary screen (AID 1141).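 Note: cell-free assay with purified firefly luciferase at 100 ng per well in PBS; test concentration not given here.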 Conditions: purified firefly luciferase, SteadyGlo luminescence, 30 min; higher = more signal, called active from +8 up or from −8 down.
Chain of Luciferin 4-monooxygenase (Photinus pyralis) (P08659 whole entry, looked up): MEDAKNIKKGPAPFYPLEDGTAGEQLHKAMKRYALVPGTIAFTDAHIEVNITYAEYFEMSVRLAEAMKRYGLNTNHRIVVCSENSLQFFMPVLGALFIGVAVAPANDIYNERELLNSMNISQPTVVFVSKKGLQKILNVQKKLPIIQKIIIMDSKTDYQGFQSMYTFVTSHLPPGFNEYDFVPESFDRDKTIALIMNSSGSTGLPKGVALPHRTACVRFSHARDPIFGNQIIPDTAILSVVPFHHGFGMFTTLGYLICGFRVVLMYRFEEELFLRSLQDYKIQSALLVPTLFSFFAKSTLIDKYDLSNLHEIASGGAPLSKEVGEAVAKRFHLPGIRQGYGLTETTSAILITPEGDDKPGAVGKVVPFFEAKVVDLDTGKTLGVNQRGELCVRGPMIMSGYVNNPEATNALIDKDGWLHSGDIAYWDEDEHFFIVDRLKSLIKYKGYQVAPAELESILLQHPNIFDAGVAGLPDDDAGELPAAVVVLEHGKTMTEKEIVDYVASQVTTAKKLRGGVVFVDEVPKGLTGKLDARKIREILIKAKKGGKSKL
The subject of assay [11] is Wnt5a (protein binding on small-molecule microarray). The assay is described as follows: small molecules binding Wnt5a protein – biophysical, small-molecule microarray, 635/667 nm fluorescence, primary screen (AID 1142).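 Note: fluorescence read at 667 nm with signal to noise per printed feature.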 The settings on record: 635 nm fluorescence, higher = more signal.
The nature of assay [12]: ATP-based viability of Huh7 replicon cells – cell-based, CellTiter-Glo luminescence, basal, 48 h, cytotoxicity control for HCV replication inhibitor project, primary screen (AID 1143).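 Note: Huh7 hepatoma cells carrying a hepatitis C replication reporter with no stimulus; test concentration not given here.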 The settings on record: higher = more signal, called active from +8 up or from −8 down. For orientation: A replicon is a self-replicating genome or part of one, used to study replication in cells.

The nature of assay [13]: Pseudomonas biofilm growth suppression – PAO1 strain, BacTiter-Glo luminescence, LB-PBS, primary screen (AID 1144). The settings on record: P. aeruginosa PAO1 biofilm, 12 h, higher = more signal.
Assay [14] can be described thus: basal CRE-LacZ reporter activity in PC12 – cell-based, unstimulated, primary screen (AID 1145). The settings on record: no forskolin, luminescence, 4.5 h, higher = more signal, called active from +8 up or from −8 down.
Assay [15] in a line: forskolin-driven CRE-LacZ activity in PC12 – cell-based, CRE-LacZ reporter, forskolin-stimulated, primary screen (AID 1146).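 Note: PC12 cells with 6xCRE LacZ reporter stimulated by forskolin 10 µM; beta-galactosidase reporter signal reflecting CREB driven transcription.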 The settings on record: luminescence, 4.5 h, higher = more signal, called active from +8 up or from −8 down.
Assay [16] deals with Streptavidin (Streptomyces avidinii) (UniProt P22629). The assay is described as follows: compounds binding control protein streptavidin – biophysical, small-molecule microarray, 635/667 nm fluorescence, artefact control for SMM compound annotation, primary screen (AID 1147).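 Note: signal reflects streptavidin binding to arrayed compounds as a control protein.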 The settings on record: higher = more signal.
Chain of Streptavidin (Streptomyces avidinii) (P22629 whole entry, looked up): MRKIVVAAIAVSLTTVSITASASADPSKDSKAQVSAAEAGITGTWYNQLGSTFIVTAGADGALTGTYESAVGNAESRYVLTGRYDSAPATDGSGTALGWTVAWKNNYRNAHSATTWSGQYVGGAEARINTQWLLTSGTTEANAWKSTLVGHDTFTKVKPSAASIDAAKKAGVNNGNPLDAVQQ
Assay [17] is described as follows: probe aInhba binding on compound microarray – biochemical, small-molecule microarray, 635/667 nm fluorescence, primary screen (AID 1148).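 Note: score merges 667nm spot fluorescence with signal-to-noise for antibody binding to printed compounds.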 The settings on record: higher = more signal.
Assay [18] concerns the target Torsin-1A (Homo sapiens) (UniProt O14656). Description: TOR1A wild-type binding on microarray – cell lysate, small-molecule microarray, lysate, 635/667 nm, primary screen (AID 1149). The settings on record: COS7 hTOR1A-WT lysate, 635 nm fluorescence, higher = more signal.
The target is the same in assay [19]. Description: torsin A mutant lysate binding on microarrays – cell lysate, small-molecule microarray, COS7 lysate, 635/667 nm fluorescence, primary screen (AID 1150).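 Note: score pools 667 nm emission and signal to noise measuring lysate protein binding.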 The settings on record: COS7 hTOR1A mutant lysate, 635 nm fluorescence, higher = more signal.
Assay [20] concerns Sonic hedgehog protein (Shh). The assay is described as follows: Sonic hedgehog microarray binding compounds – biochemical, small-molecule microarray, 635/667 nm fluorescence, primary screen (AID 1151).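 Note: Shh protein binding to compounds spotted on small-molecule microarray slides; score combines spot fluorescence intensity with signal-to-noise across triplicate slides.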 Conditions: 635 nm fluorescence, higher = more signal.

Chain of Torsin-1A (Homo sapiens) (O14656 whole entry, looked up): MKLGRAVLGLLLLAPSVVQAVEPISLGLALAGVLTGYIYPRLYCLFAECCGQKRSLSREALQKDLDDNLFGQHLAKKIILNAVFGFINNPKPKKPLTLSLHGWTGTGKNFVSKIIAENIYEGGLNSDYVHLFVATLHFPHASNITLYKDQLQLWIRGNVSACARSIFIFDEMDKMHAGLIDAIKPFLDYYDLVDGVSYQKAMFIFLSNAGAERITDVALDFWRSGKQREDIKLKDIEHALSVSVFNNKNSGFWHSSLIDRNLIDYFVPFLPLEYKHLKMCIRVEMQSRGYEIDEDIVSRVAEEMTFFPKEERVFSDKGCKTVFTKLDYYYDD

In the case of `CO[C@H]1COC(=O)CC=C[C@H](C)[C@@H](OC)COC(=O)[C@@H](C)COC(=O)CC=C[C@@H]1C`, the composite z-score is -0.756 in assay [1]; -0.699 in assay [2]; -0.111 in assay [3]; -1.26 in [4]; 1.5 in assay [5]; 1.77 in [6]. Also, the composite z-score in [8] was 1.55; in assay [9], -1.05; in assay [11] it was -0.545; in assay [16], -0.411; in assay [17], -0.331; in [18], 2.79. Moreover, the composite z-score is 2.2 in [19] and 2.12 in [20]. The z-score in assay [7] was 0.657; in assay [10], -0.454 (inactive); in [12] it was -1.66 (inactive); in [13], 0.0344 (inactive); in assay [14], -0.292 (inactive); in assay [15], -1.02 (inactive).
With `COCOc1ccc(Br)cc1C(=O)[C@@H]1O[C@H]1c1cccc(OC)c1`, the composite z-score in assay [1] is -0.183; in [2] it was 0.513; in assay [3], 0.0147; in assay [4], 0.488; in assay [5] it was 0.339; in assay [6] it was -0.0753. In addition, the composite z-score in assay [8] was 0.346; in [9], 0.432; in assay [11], -0.202; in [16] it was 0.015; in assay [17] it was -0.149; in assay [18], 0.736. The composite z-score was found to be 0.437 in assay [19] and 0.349 in [20]. Besides, the z-score in assay [7] is 1.1; in [10], -0.54 (inactive); in assay [12], -1.97 (inactive); in assay [13], 0.64 (inactive); in assay [14] it was 1.2 (inactive); in assay [15], -0.37 (inactive).
Consider `O=C(C=Cc1ccc2c(c1)OCO2)c1ccc(F)cc1`, for which the composite z-score in assay [1] is 0.877; in [2], -0.575; in assay [3] it was -0.174; in assay [4], 0.0796; in assay [5], 0.853; in assay [6] it was 1.31. Further, the composite z-score in assay [8] is 1.21; in assay [9] it was -0.177; in assay [11] it was 0.239; in assay [16], 1.32; in [17], 0.259; in assay [18] it was 0.245. Also, the composite z-score in assay [19] was -0.397; in [20], 2.05. Also, the z-score in [7] is -0.0292; in assay [10] it was -6.89 (inactive); in assay [12], -1.25 (inactive); in assay [13], 0.583 (inactive); in [14], 1.28 (inactive); in assay [15], 0.362 (inactive).
Take `CO[C@H]1COC(=O)CC=C[C@@H](C)[C@H](OC)COC(=O)[C@@H]2CCCN2C(=O)CC=C[C@@H]1C`: the composite z-score is 0.118 in assay [1]; -0.834 in assay [2]; -0.145 in [3]; -1.02 in assay [4]; 1.39 in assay [5]; 1.01 in assay [6]. Further, the composite z-score in assay [8] is 1.57; in assay [9] it was -0.483; in [11], -0.0779; in assay [16] it was -0.407; in [17], -0.186; in assay [18], 1.72. Moreover, the composite z-score turned out to be 2.49 in assay [19] and 2.18 in assay [20]. Also, the z-score in assay [7] is 0.0624; in assay [10], -0.813 (inactive); in assay [12], 0.192 (inactive); in [13], 0.474 (inactive); in assay [14], 0.251 (inactive); in [15], -0.759 (inactive).
In the case of `COC(=O)CC=C[C@@H](C)[C@@H](C=NO[C@H](C)c1cn([C@H](CO)Cc2ccccc2)nn1)NS(=O)(=O)c1ccc(C)cc1`, the composite z-score in assay [1] came out at 2.47; in assay [2], 0.611; in assay [3], 0.608; in [4], 0.951; in assay [5] it was 0.268; in [6], 0.0757. The composite z-score in [8] is 0.19; in assay [9], 0.645; in assay [11] it was -0.0374; in assay [16], 0.912; in [17], -0.0531; in assay [18], 0.708. Besides, the composite z-score in assay [19] stood at 1.8; in assay [20], 0.285. The z-score in assay [7] is -0.248; in [10], -0.965 (inactive); in [12], -1.29 (inactive); in assay [13] it was 0.92 (inactive); in assay [14], 1.98 (inactive); in [15], 0.767 (inactive).

Values taken from PubChem BioAssay.
